Screening data deposited in PubChem by National Center for Advancing Translational Sciences (NCATS).
FMDV antiviral = blocks foot and mouth disease virus; FMDV antiviral cell-based qHTS; Potency, µM (titrated, usually from 57.9 µM), for inactives: at the top dose activity change, negative = inhibition, hits mostly inhibitors; 410,000 tested, 1.2% active; calls by dose curve; tested in HEK293T cells; note: read-out not given here; potency is the fitted concentration of half-maximal effect; % is set by controls: 0 for no effect and ±100 for the full control effect; nearly all actives have a fitted effect of over 45% in size
HCV inh = inhibitors of hepatitis C virus infection | 340,000 tested, 3.4% active | Potency, µM (doses to about 41.8 µM), for the others: at the highest dose activity change, negative = inhibition, most hits filed as inhibitors | Huh7.5.1 HCVcc-Cre infection, luciferase reporter, 44 h; active = well fitted inhibition curve with a large enough effect; inconclusive = small, poorly fitted or top-dose-only effect, or another doubt; inactive = no such curve, though single readings can be large or run the other way; note: potency is the fitted concentration of half-maximal effect; % is set by controls: 0 for no effect and ±100 for the full control effect
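Whole-lifecycle infectious HCVcc-Cre system; cells 1,000/well, compound then virus (~0.5 moi) added 4 h after plating, 44 h culture. Luciferase read 15 sec following 15 min substrate incubation, room temp.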
Lassa entry inh = inhibitors of Lassa virus binding or cell entry; Lassa virus pseudotype entry inhibition, cell reporter; Potency, µM (highest dose often 37.9 µM), for inactives: at the top dose activity change, negative = inhibition, hits mostly inhibitors; 300,000 tested, 1.2% active; AID 540256; calls by dose curve; tested in HEK293 cells; note: potency is the fitted concentration of half-maximal effect; % is set by controls: 0 for no effect and ±100 for the full control effect; nearly all actives have a fitted effect of over 50% in size
MARV entry inh = blocks Marburg virus binding to or entry into cells; 300,000 tested, 1.8% active; Marburg virus pseudotyped entry inhibition, cell reporter; Potency, µM (top dose mostly 37.8 µM), for inactives: top-dose activity change, negative = inhibition, most hits filed as inhibitors; calls by dose curve; tested in HEK293 cells; note: potency is the fitted concentration of half-maximal effect; % is set by controls: 0 for no effect and ±100 for the full control effect
SARS PLP yeast = SARS-CoV PLP inhibition in yeast; S. cerevisiae expressing SARS-CoV PLpro, growth rescue; Potency, µM (series often up to 32.9 µM), for inactives: at the highest dose activity, positive = growth rescue, usual class: activators; 330,000 tested, 0.19% active; AID 485353; calls by dose curve; note: potency is the fitted concentration of half-maximal effect; 0% is about no effect; nearly all actives have a fitted effect of over 55% in size
HCMV antiviral = blocks human cytomegalovirus replication | HFF cells, HCMV-luciferase reporter, 72 h; stronger effect = lower value | activity change, negative = inhibition, % at 57.5 µM | 410,000 tested, 4.5% active; in the data active = activity change below about -60%; inconclusive = no clear call, values can overlap the other calls; inactive = above about -39%; note: % is set by controls: 0 for no effect and ±100 for the full control effect
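Steps: HFFs plated, 16 h 37C; compounds added; HCMV-luciferase added to MOI 1 PFU/cell; 72 h 37C; OneGlo reagent, 5 min room temperature; luminescence read, normalized to controls.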
The depositor's hits bear a star; ? = inconclusive; / = no result shown; ! = a repeat was not active; [ ] = dose if it differs, or a comment. This is a sample that favours compounds with a hit; in the whole collection about 8% have one here.

SMILES | FMDV antiviral | HCV inh | Lassa entry inh | MARV entry inh | SARS PLP yeast | HCMV antiviral
O=C(CCN1Cc2ccccc2OC(c2ccccc2F)C1)N1CCC(N2CCCC(O)C2)CC1 (centres undefined) | 7% | / | / | / | / | /
Cc1nn2c(C)c(C(=O)NCc3cccc(Br)c3)cnc2c1-c1ccccc1 | -4% | / | ? | / | / | -13
CC(C)n1c(SCC(=O)c2ccc(F)cc2)nc2c(sc3ccccc32)c1=O | -12% | / | 27%[46.1 µM] | / | / | 9
CN(C)c1ccc(CNC(=O)c2cccc(NC(=O)N3CCSc4ncccc43)c2)cc1 | ? | / | -15%[46.1 µM] | / | / | -6
CCCN(Cc1cccs1)C(=O)Nc1cc(C)cc(C)c1 | -11% | / | -7%[46.1 µM] | 2%[46.1 µM] | / | 9
Cc1cc(CSc2ccccc2)ccc1NC(=O)c1ccc(CN2CCOCC2)cc1 | 13µM* | ? | ? | ? | -4% | -77*
Cc1cc(C(=O)CSc2nnc(-c3ccc(Cl)cc3)n2C)c(C)n1CC1CCCO1 (centres undefined) | -28% | -20% | -16% | -5% | 4% | 27
COc1cc(CNC(=O)CCCC/C=C/C(C)C)ccc1O | 45µM*! | 1% | / | / | / | -8
Cc1ccc(C)c(CSc2ccc3nnc(-c4ccccn4)n3n2)c1 | 22µM* | ? | ? | ? | -1% | -22
O=C(CSc1nccn1-c1ccc(Cl)cc1)Nc1cccc2ccccc12 | -17% | / | ? | / | / | ?
CCN1C(=O)/C(=C\c2nc3ccccc3c(=O)n2-c2ccccc2)c2ccccc21 | 14µM* | 6% | ? | ? | 7% | -99*
Fc1ccc(-n2cc(-c3ccccc3)c3c(NN4CCOCC4)ncnc32)cc1 | 0% | ? | ? | ? | -1% | ?
CC(NS(=O)(=O)c1ccc(OCC(=O)NCc2ccncc2)cc1)c1ccccc1 (centres undefined) | 26% | 14% | / | 4.5µM* | 1% | ?
c1ccc(CNc2ncnc3ccccc23)cc1 | ? | ? | ? | ? | 1% | -97*!
NC(=O)c1ccc(NC(=O)C2CCCO2)cc1 (centres undefined) | -3% | 4% | -9% | 2%[46.1 µM] | 4% | 13
Cc1cccn2c(=O)c(/C=C(\C#N)C(=O)NC3CCS(=O)(=O)C3)c(N3CCC(C(N)=O)CC3)nc12 (centres undefined) | 0% | 5% | 21% | 7% | 16% | ?
COc1cc(O)c(CC=C(C)C)c(O)c1C(=O)CCc1ccc(O)cc1 | -10% | 0.71µM* | / | / | -11% | -15
CCOc1ccccc1NC(=O)Cn1c(=O)n(-c2ccccc2)c(=O)c2c1c1cc(C)ccc1n2C | -8% | / | 0%[46.1 µM] | / | / | 22
COc1cccc(NC(=O)c2nc(SC)ncc2Cl)c1 | -3% | 12% | 0%[46.1 µM] | 24%[46.1 µM] | -6% | -3
CC12C=C(C=Cc3ccc(C(F)(F)F)cc3)C(C)(C1)C(c1ccc(C(F)(F)F)cc1)CC2=O (centres undefined) | / | / | / | 6%[14.2 µM] | / | /
COc1cccc(CNC(=O)CNS(=O)(=O)c2ccc3nc(C)sc3c2)c1 | -8% | / | ? | -4%[46.1 µM] | / | -39
Cc1cc(C(=O)c2ccccc2)c(NC(=O)CN2CCOCC2)s1 | -9% | -3% | / | / | / | -6
Cc1ccc(C(=O)Nc2nnc(SCc3cc(=O)c4c(C)ccc(C)c4[nH]3)s2)cc1 | -26% | / | -18%[46.1 µM] | / | / | 1
COc1ccc(CNC(=O)C(C)n2nc(C)c3c(C)n(-c4ccc(C)cc4)nc3c2=O)cc1 (centres undefined) | ? | ? | -22%[46.1 µM] | -24%[46.1 µM] | -3% | -68*
O=C(CCS(=O)(=O)c1cc2c(cc1Cl)NC(=O)CO2)NCCc1ccccc1 | -11% | 0% | 1%[46.1 µM] | 3%[46.1 µM] | -3% | -104*!
SMILES | FMDV antiviral | HCV inh | Lassa entry inh | MARV entry inh | SARS PLP yeast | HCMV antiviral
CCN(CC)CCNC(=O)c1sc2nc(C)cc(C)c2c1-n1cccc1 | 0% | / | 4%[46.1 µM] | 20%[46.1 µM] | / | 7
NC(=O)C1CCN(S(=O)(=O)c2ccc(N3CCCCS3(=O)=O)cc2)CC1 | -2% | / | ? | / | / | 57
O=C(CCn1cnc2onc(-c3ccc(F)cc3)c2c1=O)N1CCN(c2ccccc2F)CC1 | -6% | / | 9%[46.1 µM] | / | / | -1
COC(=O)N[C@@H](c1ccccc1)[C@]1(C(C)=O)CCCC1=O | / | / | / | -4%[14.2 µM] | / | /
Cc1ccccc1Oc1nc2c(C)cccn2c(=O)c1/C=C(\C#N)C(=O)NC1CCS(=O)(=O)C1 (centres undefined) | 20µM* | -22% | 13µM* | ? | -1% | 85
CN(C)C=Nc1ncc2c3ccccc3n(CCN(C)C)c2c1C#N | 1% | -6% | -19% | 11µM* | 4% | -98*
CCN(CC)CCNCc1cc(Cl)c(OCC(=O)Nc2ccccc2)c(OC)c1 | -1% | ? | / | / | 0% | 27
O=C(/C=C(\O)c1ccccc1)c1ccccc1O | 49% | / | / | / | / | /
COc1ccc(-c2ccc(=O)n(Cc3c(F)cccc3Cl)n2)cc1 | -8% | ? | / | / | -2% | -25
CC(C)c1ccc(N2C(=O)/C(=C/N(C)C)SC2=S)cc1 | 1% | -3% | / | / | 5% | -60*
O=C(CCC1N=C2c3ccccc3N=C(SCC(=O)Nc3ccccc3F)N2C1=O)NCc1ccco1 (centres undefined) | -10% | / | -4%[46.1 µM] | 4%[46.1 µM] | / | 16
C=CCn1c(SCc2ccc(C#N)cc2)nnc1-c1ccccc1 | -22% | 13% | 6% | -8% | -5% | -29
CCCCOCCCNc1ncnc2c1[nH]c1ccccc12 | 11µM* | 8.9µM* | ? | 5.2µM* | -9% | ?
COc1ccc(N(C)S(=O)(=O)c2ccc(C)cc2)c([N+](=O)[O-])c1 | -17% | -7% | 13µM* | 6%[46.1 µM] | 1% | ?
Cc1ccc(NC(=O)C2CCN(S(=O)(=O)c3ccc4c(c3)OCCCO4)CC2)nc1 | ? | ? | -2%[46.1 µM] | -12% | 5% | -63*
Cc1ccc(NC(=O)c2ccc(CNS(=O)(=O)c3ccc4c(c3)C(C)(C)C(=O)N4C)cc2)cc1C | 35µM* | / | ? | / | / | -22
C[N+]1(C)CCC(OC(=O)C(O)(c2ccccc2)C2CCCC2)C1 (centres undefined) | -4% | -4% | / | / | / | -90*
CN(C)S(=O)(=O)c1ccc(NC(=O)N2CCN(c3cccc(C(F)(F)F)c3)CC2)cc1 | 28µM* | 11µM* | ? | ? | -4% | -79*
CCOC(=O)c1c(NC(=O)c2nn(C)cc2[N+](=O)[O-])sc(C)c1C | 6% | 3.5µM* | 11% | 6%[46.1 µM] | 0% | 66
Clc1ncnc2scc(-c3ccccc3)c12 | / | 3% | -3% | -18% | -6% | 13
COc1ccc(S(=O)(=O)N2c3cc(Cl)ccc3Oc3nc4ccccc4nc32)cc1 | 69% | ? | -8% | -10% | 8% | -89*
CCOC(=O)c1ccc(NC(=O)c2ccc(CN3CCc4ccccc4C3)cc2)cc1 | ? | 1.4µM* | -23% | ? | 1% | -33
COc1ccc(C2=Nn3c(nnc3-c3ccccc3OC)SC2)cc1OC1CCOC1 (centres undefined) | -25% | / | / | / | -3% | -90*
